In PubChem BioAssay (EPA / NIEHS) one finds outcome and AC50 data, which are given here for 6 compounds.

What is called AC50 is the concentration giving half of the maximal activity seen.

Records with an inconclusive call do not appear. The source made the active and inactive calls. Rule for the calls, unless noted: active = hit-call score of the fitted dose curve at least 0.9, where 1 is the maximum; inactive = score below 0.9.

Read-out in test [1]: Monocyte Chemoattractant Protein-1 (MCP1), CCL2 (gene 6347)
The experiment in a line: BSK_LPS_MCP1: BioMAP Diversity Plus: LPS Assay for Monocyte Chemoattractant Protein-1 (MCP1) Biomarker Activity (AID 2283081).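 For AC50: secreted MCP-1 protein quantified by ELISA in culture supernatant.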 The settings on record: primary human HUVEC with PBMC; actives raise or lower the signal. In a few lines:
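LPS-stimulated HUVEC/PBMC co-culture; chemical, 24 h; MCP-1 by ELISA; bidirectional fit vs DMSO; cytotoxicity via SRB (0.1% stain, 10% TCA fix, 560 nm) in parallel wells.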

Test [2] can be described thus: BSK_LPS_PGE2: BioMAP Diversity Plus: LPS Assay for Prostaglandin E2 (PGE2) Biomarker Activity (AID 2283082).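 For AC50: secreted prostaglandin E2 measured by ELISA in LPS-stimulated co-culture.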 The settings on record: primary human HUVEC with PBMC; actives raise or lower the signal. In outline:
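LPS-activated HUVEC/PBMC co-culture; cmpd dosed, 24 h; PGE2 by ELISA; bidirectional fit vs DMSO; SRB (0.1%, TCA-fixed, 560 nm) in parallel plates for overt cytotox.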

Read-out in test [3]: Macrophage colony-stimulating factor (MCSF), CSF1 (gene 1435)
The experiment in a line: BSK_LPS_MCSF: BioMAP Diversity Plus: LPS Assay for Macrophage colony-stimulating factor (MCSF) Biomarker Activity (AID 2283083). The settings on record: primary human HUVEC with PBMC; actives raise or lower the signal. In outline: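 Compound is added to a human vascular primary co-culture of umbilical vein endothelium and blood mononuclear cells. After 24 h, M-CSF is quantified by ELISA. Signal changes are fitted in both directions against DMSO.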

Read-out in test [4]: Tissue Factor, F3 (gene 2152)
Description: BSK_LPS_TissueFactor: BioMAP Diversity Plus: LPS Assay for Tissue Factor Biomarker Activity (AID 2283084). The settings on record: primary human HUVEC with PBMC; actives raise or lower the signal. In a few lines: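 In this co-culture system of umbilical vein endothelium with PBMC, stimulated with LPS, cell-surface CD142 is detected by ELISA at 24 h. Endpoint values derive from bidirectional fitting, DMSO serving as baseline.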

Read-out in test [5]: Vascular cell adhesion molecule 1 (VCAM1), VCAM1 (gene 7412)
The experiment in a line: BSK_LPS_VCAM1: BioMAP Diversity Plus: LPS Assay for Vascular cell adhesion molecule 1 (VCAM1) Biomarker Activity (AID 2283086). The settings on record: primary human HUVEC with PBMC; actives raise or lower the signal. In outline: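 HUVEC + PBMC co-culture, LPS system; compound 24 h; VCAM-1 by ELISA; bidirectional fit vs DMSO control; parallel SRB (0.1%, TCA-fixed, 560 nm) for cytotoxicity.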

Read-out in the next test: CD38, CD38 (gene 952)
Description: BSK_SAg_CD38: BioMAP Diversity Plus: SAg Assay for CD38 Biomarker Activity (AID 2283087). To be noted: primary human HUVEC with PBMC; actives raise or lower the signal. In a few lines: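 Human HUVEC plus PBMC co-culture stimulated with superantigen; CD38 measured by ELISA 24 h after chemical dosing. Fluorescence read-out, bidirectional fit against DMSO; cytotoxicity tracked in parallel by SRB and Alamar Blue.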

Read-out in another test: CD40, CD40 (gene 958)
Description: BSK_SAg_CD40: BioMAP Diversity Plus: SAg Assay for CD40 Biomarker Activity (AID 2283088). The settings on record: primary human HUVEC with PBMC; actives raise or lower the signal. In outline: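 Fluorescence ELISA read-out of CD40 from umbilical vein endothelium plus peripheral blood mononuclear cells, sampled 24 h after dosing. Values come from bidirectional curve fitting with DMSO as baseline.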

Read-out in another test: CD69, CD69 (gene 969)
The experiment in a line: BSK_SAg_CD69: BioMAP Diversity Plus: SAg Assay for CD69 Biomarker Activity (AID 2283089).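 For AC50: cell surface CD69 protein quantified by ELISA with fluorescence detection.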 The settings on record: primary human HUVEC with PBMC; actives raise or lower the signal. In outline:
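ELISA, fluorescence read-out: CD69 on human umbilical vein endothelial cell + PBMC co-culture, 24 h post-dosing. Gain or loss of signal fitted bidirectionally against DMSO baseline.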

Read-out in test [6]: Monocyte Chemoattractant Protein-1 (MCP1), CCL2 (gene 6347)
Description: BSK_SAg_MCP1: BioMAP Diversity Plus: SAg Assay for Monocyte Chemoattractant Protein-1 (MCP1) Biomarker Activity (AID 2283090). The settings on record: primary human HUVEC with PBMC; actives raise or lower the signal. In a few lines:
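MCP-1 levels in the endothelial–PBMC SAg co-culture were quantified by ELISA at 24 h post-dosing; both increases and decreases versus DMSO scored. Cytotoxicity monitored by SRB total protein in parallel cultures.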

Read-out in test [7]: E-selectin (Homo sapiens) (UniProt P16581)
The experiment in a line: BSK_SAg_Eselectin: BioMAP Diversity Plus: SAg Assay for Eselectin Biomarker Activity (AID 2283091). To be noted: primary human HUVEC with PBMC; actives raise or lower the signal. In a few lines:
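Primary human endothelial cells and peripheral blood mononuclear cells were co-cultured and exposed to chemical for 24 hours. E-selectin levels were then quantified by ELISA, with bidirectional curve fitting normalised to DMSO controls.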

The nature of test [8]: BSK_SAg_PBMCCytotoxicity: PBMC Cytotoxicity Assessment in the BioMAP Diversity Plus: SAg Assay (AID 2283093).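 For AC50: PBMC superantigen activated with SEB plus TSST-1 one hour after compound addition.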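 Note: PBMC viability measured as Alamar Blue reduction fluorescence at 546/580 nm; fitted both ways against DMSO so a hit may be loss or gain of signal.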 The settings on record: primary human HUVEC with PBMC. In a few lines:
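HUVEC/PBMC co-culture; PBMC exposed to chemical 1 h before SEB and TSST-1 activation (20 ng/mL each), incubated 90 h, then Alamar Blue 6 h, fluorescence 546/580 nm. Bidirectional fit versus DMSO baseline.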

Read-out in test [9]: Interleukin-8 (IL8), CXCL8 (gene 3576)
The experiment in a line: BSK_SAg_IL8: BioMAP Diversity Plus: SAg Assay for Interleukin-8 (IL8) Biomarker Activity (AID 2283094). The settings on record: primary human HUVEC with PBMC; actives raise or lower the signal. In outline: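 ELISA read-out of IL-8 in a primary human vascular co-culture (umbilical vein endothelium plus PBMC), taken 24 h after compound addition. Values derive from bidirectional fits against DMSO negative controls.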

Test [10] is described as follows: BSK_SAg_Proliferation: Cell Proliferation Assessment in the BioMAP Diversity Plus: SAg Assay (AID 2283095).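 Note: relative cell number as total protein by SRB absorbance in sub-confluent culture.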 The settings on record: primary human HUVEC with PBMC. In outline:
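Cells (endothelium plus PBMC, human primary) were dosed with chemical, cultured 96 h, fixed in 10% TCA and stained with 0.1% SRB. Absorbance at 560 nm gave relative protein, fitted bidirectionally relative to DMSO.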

Test [11] in a line: BSK_SAg_SRB: Viability Assessment in the BioMAP Diversity Plus: SAg Assay (AID 2283096).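 Note: cells read one day after compound addition; hits may be either gain or loss of signal compared with DMSO.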 To be noted: primary human HUVEC with PBMC. In outline: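 Human umbilical vein endothelial cells co-cultured with PBMC, read 24 h after compound dosing. Total protein measured by sulforhodamine B staining (0.1% SRB after 10% TCA fixation, absorbance 560 nm); bidirectional fit versus DMSO baseline.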

Read-out in test [12]: Monokine induced gamma interferon (MIG), CXCL9 (gene 4283)
The experiment in a line: BSK_SAg_MIG: BioMAP Diversity Plus: SAg Assay for Monokine induced gamma interferon (MIG) Biomarker Activity (AID 2283092). To be noted: primary human HUVEC with PBMC; actives raise or lower the signal. In outline:
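ELISA readout of MIG/CXCL9; primary human umbilical vein endothelial cells co-cultured with peripheral blood mononuclear cells; 24 h post-dose; gain/loss fit vs DMSO baseline.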

Test [13] addresses human CYP2B6, CYP2B6 (gene 1555) (UniProt P20813). The experiment in a line: NVS_ADME_hCYP2B6: NovaScreen (NVS) CYP450-related Enzyme Activity (ADME) Assay for human CYP2B6 (AID 2283101; active = hit-call score of the fitted dose curve at least 0.9, where 1 is the maximum). In outline:
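Fluorescence-based enzyme activity of recombinant human CYP2B6, measured 1 h post-dose against acetonitrile vehicle baseline. Screened at a single concentration of 10 uM in duplicate before concentration-response follow-up.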

Test [14] has as its target human CYP19A1, CYP19A1 (gene 1588) (UniProt P11511). The experiment in a line: NVS_ADME_hCYP19A1: NovaScreen (NVS) CYP450-related Enzyme Activity (ADME) Assay for human CYP19A1 (AID 2283098; active = hit-call score of the fitted dose curve at least 0.9, where 1 is the maximum). In outline:
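Recombinant enzyme in a cell-free format, read 0.5 h after dosing by fluorescence from a fluorogenic substrate. Loss of signal was fitted against acetonitrile as baseline. Primary screen in duplicate at 10 uM, actives then tested in concentration series.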

Chain of E-selectin (Homo sapiens) (P16581 whole entry, looked up): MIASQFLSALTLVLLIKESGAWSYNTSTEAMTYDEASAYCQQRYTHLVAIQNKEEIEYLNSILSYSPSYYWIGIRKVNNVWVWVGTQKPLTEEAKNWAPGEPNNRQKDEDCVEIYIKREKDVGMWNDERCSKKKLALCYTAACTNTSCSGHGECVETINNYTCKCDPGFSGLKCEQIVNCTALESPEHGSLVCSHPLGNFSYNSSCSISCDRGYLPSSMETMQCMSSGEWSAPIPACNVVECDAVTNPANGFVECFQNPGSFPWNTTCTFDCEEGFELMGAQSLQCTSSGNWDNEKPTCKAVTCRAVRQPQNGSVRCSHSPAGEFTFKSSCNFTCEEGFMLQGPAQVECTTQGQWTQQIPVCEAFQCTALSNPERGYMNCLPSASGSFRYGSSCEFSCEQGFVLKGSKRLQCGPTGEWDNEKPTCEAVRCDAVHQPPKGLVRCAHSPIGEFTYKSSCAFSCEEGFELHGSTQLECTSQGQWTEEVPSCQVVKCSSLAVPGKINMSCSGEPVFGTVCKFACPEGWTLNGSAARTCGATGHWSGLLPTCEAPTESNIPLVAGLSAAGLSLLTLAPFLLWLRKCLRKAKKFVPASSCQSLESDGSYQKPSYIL
Chain of human CYP2B6, CYP2B6 (gene 1555) (P20813 whole entry, looked up): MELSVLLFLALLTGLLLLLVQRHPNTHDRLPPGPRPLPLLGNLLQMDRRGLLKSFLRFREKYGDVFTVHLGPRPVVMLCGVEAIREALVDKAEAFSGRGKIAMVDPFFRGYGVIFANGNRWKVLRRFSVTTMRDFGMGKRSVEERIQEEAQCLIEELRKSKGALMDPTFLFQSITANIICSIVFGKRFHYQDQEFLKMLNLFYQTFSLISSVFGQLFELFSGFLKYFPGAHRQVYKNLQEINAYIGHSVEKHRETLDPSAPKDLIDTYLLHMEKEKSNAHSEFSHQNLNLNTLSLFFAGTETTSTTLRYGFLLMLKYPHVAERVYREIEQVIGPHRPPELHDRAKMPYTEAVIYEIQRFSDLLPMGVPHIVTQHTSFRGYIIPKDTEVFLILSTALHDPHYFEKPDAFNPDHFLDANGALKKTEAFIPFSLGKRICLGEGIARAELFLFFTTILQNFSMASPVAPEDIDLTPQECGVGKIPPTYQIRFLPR
Chain of human CYP19A1, CYP19A1 (gene 1588) (P11511 whole entry, looked up): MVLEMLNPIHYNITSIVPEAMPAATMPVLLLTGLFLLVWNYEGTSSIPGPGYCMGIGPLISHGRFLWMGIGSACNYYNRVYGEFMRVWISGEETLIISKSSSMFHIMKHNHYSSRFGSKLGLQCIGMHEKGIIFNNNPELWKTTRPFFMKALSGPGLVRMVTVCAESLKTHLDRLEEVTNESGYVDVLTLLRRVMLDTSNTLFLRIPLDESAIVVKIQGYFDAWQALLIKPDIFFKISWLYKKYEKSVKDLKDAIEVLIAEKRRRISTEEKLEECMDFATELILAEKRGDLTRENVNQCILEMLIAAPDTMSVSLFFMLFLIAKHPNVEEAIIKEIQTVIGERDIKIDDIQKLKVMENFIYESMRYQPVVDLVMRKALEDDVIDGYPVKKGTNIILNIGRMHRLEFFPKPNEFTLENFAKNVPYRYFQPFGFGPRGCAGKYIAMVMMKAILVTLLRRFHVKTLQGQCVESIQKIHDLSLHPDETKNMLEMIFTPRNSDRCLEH

`O=C(NC(=O)c1cc(F)c(F)cc1Cl)Nc1cc(F)ccc1N1CCC(C(=O)O)CC1`: the outcome in [1] was “inactive”; in test [2], “inactive”; in test [3], “inactive”; in test [4] it was “inactive”; in [5] it was “inactive”; with CD38, CD38 (gene 952), “inactive”. Besides, the outcome with CD40, CD40 (gene 958) is “inactive”; with CD69, CD69 (gene 969), “inactive”; in test [6], “inactive”; in [7], “inactive”; in [8] it was “inactive”; in test [9], “inactive”. Also, the result in [10] and in test [11] was inactive.

Take `ClC1=C(Cl)[C@]2(Cl)[C@@H]3[C@H]4C[C@H]([C@@H]5O[C@H]45)[C@@H]3[C@@]1(Cl)C2(Cl)Cl`: the outcome is “inactive” in test [1]; “inactive” in test [2]; “inactive” in test [3]; “inactive” in test [4]; “inactive” with CD38, CD38 (gene 952); “inactive” in the test with CD69, CD69 (gene 969). Moreover, the result in [6], in [12] and in [9] was inactive. Besides, the half-maximal activity concentration (AC50) was 8.47 µM (active) with CD40, CD40 (gene 958); 5.87 µM (active) in test [7]; 5.53 µM (active) in [8]; 7.7 µM (active) in test [10]; 8.56 µM (active) in test [11]; 4.45 µM (active) in test [13].

As for `CC(C)(c1ccccc1)c1ccc(O)cc1`, the AC50 in [1] is 35.2 µM (active); in [2], 12.4 µM (active); in test [3], 33.6 µM (active); in [4], 32.2 µM (active); in test [5], 33.4 µM (active); in the test with CD38, CD38 (gene 952), 31.2 µM (active). Also, the AC50 with CD40, CD40 (gene 958) was 31.1 µM (active); with CD69, CD69 (gene 969), 37.9 µM (active); in test [6], 36.1 µM (active); in test [7], 33.5 µM (active); in [12] it was 38.7 µM (active); in test [8], 31.5 µM (active). Besides, the AC50 in [9] is 30.9 µM (active); in [10], 34.2 µM (active); in [11], 30.4 µM (active); in test [13], 7.47 µM (active).

`CCCN(CCC)N=O`: the outcome in test [1] was “inactive”; in test [2], “inactive”; in [3], “inactive”; in test [4] it was “inactive”; in test [5], “inactive”; with CD38, CD38 (gene 952), “inactive”. The outcome with CD40, CD40 (gene 958) was “inactive”; with CD69, CD69 (gene 969), “inactive”; in test [6], “inactive”; in [7], “inactive”; in test [8] it was “inactive”; in [9], “inactive”. In addition, the outcome in test [10], in [11] and in test [14] was inactive.

Take `CCC(=O)O[C@H]1CC[C@H]2[C@@H]3CCC4=CC(=O)CC[C@]4(C)[C@H]3CC[C@]12C`: the AC50 in [1] is 25.5 µM (active); in test [3], 26 µM (active); in test [4], 30.8 µM (active); in [5], 30.5 µM (active); with CD38, CD38 (gene 952) it was 36 µM (active); with CD40, CD40 (gene 958) it was 31.9 µM (active). Moreover, the half-maximal activity concentration (AC50) in the test with CD69, CD69 (gene 969) was 31.1 µM (active); in test [6], 30.1 µM (active); in test [7], 34.2 µM (active); in test [8], 37.9 µM (active); in test [9], 29.8 µM (active); in test [10], 33.3 µM (active). Moreover, the half-maximal activity concentration (AC50) in test [11] was 29.4 µM (active). Moreover, the outcome in [2] was inactive.

As for `CCC(C)(c1ccc(O)cc1)c1ccc(O)cc1`, the outcome in test [1], in test [4] and in test [11] was inactive. For the same compound, the AC50 in test [2] was 13.3 µM (active); in [3], 20 µM (active); in test [5], 20 µM (active); with CD38, CD38 (gene 952), 25.6 µM (active); with CD40, CD40 (gene 958), 20 µM (active); with CD69, CD69 (gene 969), 20 µM (active). In addition, the AC50 in [6] was 20 µM (active); in test [7], 16.8 µM (active); in test [8] it was 29.8 µM (active); in test [9], 16 µM (active); in test [10] it was 28.5 µM (active); in [13], 4.81 µM (active).
